# Assay outcomes deposited in PubChem BioAssay by National Center for Advancing Translational Sciences (NCATS).
# A selection: hits, their analogues and other compounds. The true share with any hit is near 21%.
# AMA1 RON2 block = qHTS for Inhibitors of AMA1-RON; Towards Development of Antimalarial Drug Lead: Primary Screen; Potency, µM (titrated, usually from 58.2 µM), most hits filed as inhibitors; 360,000 tested, 0.2% active; AlphaScreen AMA1-biotinylated RON2 peptide binding; AID 720542, 2013; also: nearly all actives have a fitted effect of over 45% in size
#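 AMA1 (3D7) with his tag at 25 nM final met compounds first, then biotinylated RON2 peptide at 25 nM; detection used donor plus acceptor beads, 10 µg/mL apiece, read by AlphaScreen after 30 min at room temperature.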
# Pf growth 96h = Primary qHTS for delayed death inhibitors of the malarial parasite plastid, 96 hour incubation; P. falciparum luciferase reporter growth, 96 h; Potency, µM (top dose mostly 28.7 µM), most hits filed as inhibitors; 320,000 tested, 6.9% active; AID 504834, 2011
#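 Parasite growth measured via integrated firefly luciferase reporter in P. falciparum. Infected erythrocytes at 2% hematocrit, 0.05% parasitemia final were treated 96 hours at 37 C under 5% CO2, and luminescence was read.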
# Pf growth 48h = Primary qHTS for delayed death inhibitors of the malarial parasite plastid, 48 hour incubation | P. falciparum luciferase growth in erythrocytes, 48 h | Potency, µM (doses to about 28.7 µM), actives largely listed as inhibitors | 310,000 tested, 5.9% active | AID 504832, 2011
#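 Growth was read as firefly luciferase luminescence after a 48 h, 37 C, 5% CO2 exposure of compounds to reporter-bearing P. falciparum cultures (0.1% parasitemia, 2% hematocrit final) in Albumax-supplemented RPMI 1640.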
# HCV inh = qHTS Assay for Inhibitors of Hepatitis C Virus (HCV) | Huh7.5.1 HCVcc-Cre infection, luciferase reporter, 44 h | Potency, µM (doses to about 41.8 µM), most hits filed as inhibitors | 340,000 tested, 3.4% active | AID 651820, 2012
#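 Compounds are dispensed onto cells plated 4 h earlier at 1,000 per well, with HCVcc-Cre virus (about 0.5 moi) added next. Following 44 h of culture, luminescent signal is measured for 15 sec after 15 min with substrate at room temperature.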
# Cycloheximide cs = Cycloheximide Counterscreen for Small Molecule Inhibitors of Shiga Toxin; cell reporter, cycloheximide protein synthesis inhibition counterscreen; max response, %; 300,000 tested, 12% active; AID 2314, 2010; in the data active = max response mostly above about 13%, no sharp cut-off; inactive = mostly below about 14%; also: read at 38.3 µM for the half of the compounds with a filed dose
# Shiga toxin inh = A qHTS for Small Molecule Inhibitors of Shiga Toxin; inhibition, % at 38.7 µM; Vero cells, Shiga toxin protein synthesis inhibition reporter; 290,000 tested, 9.2% active; in the data active = inhibition mostly above about 28%, no sharp cut-off; inactive = mostly below about 43%
# Hits are given with their value; n = inactive; u = inconclusive; x = not tested or not shown; [ ] = remark or other dose. Unless noted, calls follow the shape of the dose curve; as a rule, active = well fitted curve in the direction sought with a large enough effect; inconclusive = small, poorly fitted or top-dose-only effect, or another doubt; inactive = no such curve, though single readings can be large; an effect the other way counts as inactive or inconclusive.
SMILES,AMA1 RON2 block,Pf growth 96h,Pf growth 48h,HCV inh,Cycloheximide cs,Shiga toxin inh
COc1ccc(CNCc2ccc3ccccc3c2)c(OC)c1,n,n,u,u,n,n
Cc1cc(NC(=O)c2c(Cl)cccc2Cl)no1,n,n,n,n,n,n
COc1ccc(CC(=O)Nc2ccc(S(=O)(=O)Nc3cc(C)nc(C)n3)cc2)cc1OC,n,x,x,x,x,x
Cc1nn(C)c(Cl)c1/C=N/OC(=O)c1ccccc1,n,n,n,n,16,n
CCOC(=O)N1CC=C2C(C#N)=C(N)C(C#N)(C#N)[C@H](c3ccc(OC(C)C)c(OCC)c3)[C@H]2C1,n,n,5.2µM,u,n,n
O=C(CC1CCCCC1)Nc1ncn[nH]1,n,2.9µM,n,n,n,n
CN(C)S(=O)(=O)c1cccc(NC(=O)CCCSc2ccccc2)c1,n,u,n,11µM,n,n
COC(=O)C1=CN(c2ccc(F)cc2)C=C(C(=O)OC)C1c1ccc(O)cc1,n,n,n[0.00184 µM],11µM,n,n
CCOc1ccc(C(=O)N2CCN=C2SC)cc1OCC,n,n,u,n,n,n
CN1C/C(=C/c2ccc(B(O)O)cc2)C(=O)/C(=C/c2ccc(B(O)O)cc2)C1,x,x,x,x,n,n
CC(C)Cc1nnc(NC(=O)CCS(=O)(=O)c2ccc(Cl)cc2)s1,n,n,n,u,n,n
Cc1cccc(C)c1OCc1cc(C(=O)NCC2CC2)no1,n,15µM,u,n,10,n
O=C(c1ccccc1)N1CCN(C(=O)c2nn3c(C(F)(F)F)cc(-c4ccco4)nc3c2Cl)CC1,n,n,u,u,n,n
CCCCOc1ccc(C(=O)N/N=C/c2ccc(OCCN3CCCCC3)c(OC)c2)cc1,n,12µM,12µM,u,n,n
CCN(CC)C(=O)CSc1nc2cc3c(cc2c(=O)n1Cc1ccc2c(c1)OCO2)OCO3,n,x,u,u,n,n
COc1cc([C@H]2Oc3cc([C@H]4Oc5cc(O)cc(O)c5C(=O)[C@@H]4O)ccc3O[C@@H]2CO)ccc1O,n,u,u,u,n,n
Cc1ccc(N2C(=O)N(CC(=O)Nc3ccc(C)c(C)c3)C(=O)C2C)cc1 (centres undefined),n,n,n,u,x,x
Nn1c(Cc2ccccc2)n[nH]c1=S,n,n,n,n,18,n
COc1ccccc1N1C(=O)c2ccc(C(=O)Nc3nccs3)cc2C1=O,n,n,n,n,n,n
Cc1ccc2ccc3ccc(C)nc3c2n1,n,n,0.23µM,0.32µM,n,n
COC(=O)c1c(NC(=O)CCS(=O)(=O)c2ccccc2)sc2c1CCN(C)C2,n,u,13.1µM,n,n,n
CCOC(=O)c1cc2c(=O)n3ccccc3nc2n(CCOC)c1=NC(=O)c1c(-c2c(F)cccc2Cl)noc1C,n,5.9µM,u,u,n,n
O=C1CCCN1c1nccs1,n,n,n,n,n,n
Cc1ccc(S(=O)(=O)N2CCN(C(=O)COC(=O)C3(C)CC3(Cl)Cl)CC2)c(C)c1 (centres undefined),n,u,10.4µM,u,x,x
Cc1cc(C)nc(NC(=S)NC(=O)c2ccccc2F)n1,n,x,x,n,x,x
SMILES,AMA1 RON2 block,Pf growth 96h,Pf growth 48h,HCV inh,Cycloheximide cs,Shiga toxin inh
COc1ccc(N=C(C)C2=C(O)c3ccccc3C2=O)cc1,n,n,n,n,58,115
COc1ccc(O)c(C(=O)c2cnn(-c3ccccc3)c2)c1,n,n,n,u,29,96
COc1ccc(CNC(=O)C2CC(=O)N(C3CCCC3)C2)cc1 (centres undefined),n,n,n,n,n,n
CCN(CC)c1ccc2cc(-c3nc4ccccc4[nH]3)c(=O)oc2c1,n,n,n,u,49.2,81.5
O=C(NCc1nc2ccccc2[nH]1)c1cccs1,n,n,n,n,23.1,n
C=CCN(C(=O)c1ccccn1)C(C(=O)NCc1ccccc1)c1ccccc1F (centres undefined),n,n,n,n,n,n
C/C(=N\OCC(=O)Nc1ccccc1C(=O)O)c1cccs1,n,n,n,n,34.1,98.4
CCOC(=O)c1cc(CC)sc1NC(=O)C1CC(=O)NN1Cc1ccccc1 (centres undefined),n,n,u,5.6µM,n,n
CCOC(=O)C1CCCN(c2nc3ccccc3nc2C(C#N)C(=O)OCCOC)C1 (centres undefined),n,8.3µM,6.6µM,n,n,n
O=C(CN1CCc2cc3c(cc2C1)OCCCO3)Nc1c(F)cccc1F,n,u,n,n,n,n
CC1(C)CC(=O)c2sc(NC(=O)CN3C(=O)CCC3=O)nc2C1,n,n,n,u,50,74
CCCCSCCCNC(=O)CS(=O)Cc1nc(-c2cccc(C)c2)oc1C (centres undefined),n,u,n,n,n,n
O=C(C[n+]1cccc(C(=O)N/N=C/c2cccc([N+](=O)[O-])c2)c1)c1ccccc1,n,u,n,u,x,x
CCOC(=O)c1ccc(NC(=O)C2CCN(C(=O)c3ccc(OC)c(OC)c3)CC2)cc1,n,x,u,10µM,n,n
Cc1ccc(CNC(=O)c2nnn(CC(=O)Nc3cc(C)cc(C)c3)c2N)cc1,n,2.1µM,n,n,n,n
COc1ccccc1C(=O)NCCC(=O)N1CCN(c2ccccc2Cl)CC1,n,12µM,8.3µM,n,x,x
CCOc1ccc(CCNC(=O)c2ccc3nc(CC)c(CC)nc3c2)cc1,n,13µM,n,u,n,n
CCc1nonc1NC(=O)c1oc2c(C)c(C)ccc2c1C,n,n,u,n,n,n
Cc1ccc(C2C(C(=O)c3cc4ccccc4o3)=C(O)C(=O)N2CCN2CCOCC2)o1 (centres undefined),n,n,n,n,24.3,53.6
CC(=O)Oc1ccc(C(=O)NC(C)CCc2ccccc2)cc1 (centres undefined),n,n,n,n,n,n
O=C(NCc1cccnc1)OC1CC2CC1[C@H]1CCCCN1C2=O (some centres undefined),n,x,x,x,x,x
COC(=O)c1c(NC(NC(=O)c2ccccc2)(C(F)(F)F)C(F)(F)F)sc2c1CCN(C)C2,n,2.33µM,8.28µM,n,n,n
CCOC(=O)C1=C(C)N=C2SCCC(=O)N2C1c1ccc(C(=O)OC)cc1 (centres undefined),n,x,x,n,n,n
COCCN1C(=O)C(O)=C(C(=O)c2cccs2)C1c1ccccc1 (centres undefined),n,n,n,n,n,n
COc1ccc(N2C(=O)c3ccccc3NC(=O)C2C(=O)NCC(C)C)cc1 (centres undefined),n,x,x,x,x,x
